Values joined by “and” are separate entries in the source; they are usually repeats but may differ in a detail not shown here. Equal entries are not always repeated. Results filed as inconclusive are left out. Some compounds were tested as several samples or in several runs, with calls that do not always agree. Active and inactive are the calls of the source. Unless noted, the call rests on the fitted dose curve; in most records, active means well fitted curve in the direction sought with a large enough effect in the repeat runs; inconclusive means weak or mixed curves; inactive means no such curve, though single readings can be large; an effect the other way counts as inactive or inconclusive.
Tests used:
[1] = qHTS assay to identify small molecule antagonists of the thyroid receptor (TR) signaling pathway - cell viability counter screen (AID 743064); further: nearly all actives have a fitted effect of over 50% in size; further: potency means the concentration at half of the fitted maximal effect
Outline: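 Fluorescence from CellTiter-Fluor, added after 23.5 h exposure at 37 °C, reported viability of GH3.TRE-Luc cells co-treated with compound and 1 nM T3. Measured in the same wells as the luciferase TR readout.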

[2] = qHTS assay to identify small molecule antagonists of the thyroid receptor (TR) signaling pathway (AID 743065); further: series mostly up to about 70 µM; nearly all actives have a fitted effect of over 55% in size
Outline: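 GH3.TRE-Luc rat pituitary cells (two TREs driving luciferase) were dosed with compound, then stimulated with 1 nM T3 (final) for 23.5 h at 37 C. ONE-Glo luminescence was the read-out, with CellTiter-Fluor fluorescence as the cytotoxicity counter-screen.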

[3] = tested on: thyroid hormone receptor (rat, GH3 cells); test: qHTS assay to identify small molecule agonists of the thyroid receptor (TR) signaling pathway (AID 743066; calls by dose curve)
[4] = molecular target: Estrogen receptor (Homo sapiens) (UniProt P03372); test: qHTS assay to identify small molecule antagonists of the estrogen receptor alpha (ER-alpha) signaling pathway (AID 743069; active means well fitted curve in the direction sought with a large enough effect in the signal ratio in the repeat runs, not every such curve was filed as active; the % refers to the signal ratio)
Estrogen receptor (Homo sapiens), sequence (P03372 whole entry, looked up): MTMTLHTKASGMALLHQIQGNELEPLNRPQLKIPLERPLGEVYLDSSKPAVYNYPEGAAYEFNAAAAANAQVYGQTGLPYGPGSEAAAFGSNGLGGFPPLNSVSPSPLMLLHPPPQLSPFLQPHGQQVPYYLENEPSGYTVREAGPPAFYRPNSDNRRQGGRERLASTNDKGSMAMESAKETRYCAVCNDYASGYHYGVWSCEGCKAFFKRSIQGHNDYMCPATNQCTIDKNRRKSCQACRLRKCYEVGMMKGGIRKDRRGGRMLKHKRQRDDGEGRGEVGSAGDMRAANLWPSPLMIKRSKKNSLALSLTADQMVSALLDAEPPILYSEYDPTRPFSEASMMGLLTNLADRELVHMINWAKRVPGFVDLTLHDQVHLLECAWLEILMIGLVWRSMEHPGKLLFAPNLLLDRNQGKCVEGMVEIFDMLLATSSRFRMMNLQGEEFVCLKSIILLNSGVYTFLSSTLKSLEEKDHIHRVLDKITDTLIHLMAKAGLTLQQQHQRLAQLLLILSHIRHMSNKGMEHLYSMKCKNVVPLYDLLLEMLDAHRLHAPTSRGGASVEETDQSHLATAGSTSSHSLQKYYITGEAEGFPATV
Outline: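 In this cell-based reporter format, GripTite HEK293 cells harbouring ER-alpha-UAS-bla were grown overnight with 2% charcoal-stripped FBS, dosed with DMSO-dissolved compounds, then challenged with 17beta-estradiol. After 18 hr at 37C, beta-lactamase activity was detected by FRET fluorescence.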

[5] = qHTS assay to identify small molecule antagonists of the estrogen receptor alpha (ER-alpha) signaling pathway - cell viability counter screen (AID 743074; calls by dose curve; further: nearly all actives have a fitted effect of over 45% in size)
[6] = molecular target: Estrogen receptor (Homo sapiens) (UniProt P03372); test: qHTS assay to identify small molecule agonists of the estrogen receptor alpha (ER-alpha) signaling pathway (AID 743075; calls by dose curve)
[7] = molecular target: Estrogen receptor (Homo sapiens) (UniProt P03372); test: qHTS assay to identify small molecule agonists of the estrogen receptor alpha (ER-alpha) signaling pathway using the BG1 cell line (AID 743079); further: nearly all actives have a fitted effect of over 20% in size; further: potency means the concentration at half of the fitted maximal effect
[8] = qHTS assay to identify small molecule antagonists of the estrogen receptor alpha (ER-alpha) signaling pathway using the BG1 cell line (AID 743080; calls by dose curve;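 further: BG1 cells stimulated with 17beta-estradiol alongside compound; nearly all actives have a fitted effect of over 25% in size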; further: potency means the concentration at half of the fitted maximal effect)
Outline: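 BG1Luc4E2, endogenous ER-alpha, 4xERE-luc; 5 d charcoal-stripped FBS, phenol red free; 24 h plating; cpd + 17beta-estradiol 21.5 h, 37 C/5% CO2; CellTiter-Fluor viability 30 min, then ONE-Glo luciferase 30 min RT.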

[9] = qHTS assay to identify small molecule antagonists of the estrogen receptor alpha (ER-alpha) signaling pathway using the BG1 cell line - cell viability counter screen (AID 743081);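 further: compound given together with 17beta-estradiol as the ER stimulus; series mostly up to about 70 µM; nearly all actives have a fitted effect of over 45% in size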
[10] = molecular target: Aromatase (Homo sapiens) (UniProt P11511); test: qHTS assay to identify aromatase inhibitors (AID 743083); further: series mostly up to about 70 µM; nearly all actives have a fitted effect of over 55% in size
Aromatase (Homo sapiens), sequence (P11511 whole entry, looked up): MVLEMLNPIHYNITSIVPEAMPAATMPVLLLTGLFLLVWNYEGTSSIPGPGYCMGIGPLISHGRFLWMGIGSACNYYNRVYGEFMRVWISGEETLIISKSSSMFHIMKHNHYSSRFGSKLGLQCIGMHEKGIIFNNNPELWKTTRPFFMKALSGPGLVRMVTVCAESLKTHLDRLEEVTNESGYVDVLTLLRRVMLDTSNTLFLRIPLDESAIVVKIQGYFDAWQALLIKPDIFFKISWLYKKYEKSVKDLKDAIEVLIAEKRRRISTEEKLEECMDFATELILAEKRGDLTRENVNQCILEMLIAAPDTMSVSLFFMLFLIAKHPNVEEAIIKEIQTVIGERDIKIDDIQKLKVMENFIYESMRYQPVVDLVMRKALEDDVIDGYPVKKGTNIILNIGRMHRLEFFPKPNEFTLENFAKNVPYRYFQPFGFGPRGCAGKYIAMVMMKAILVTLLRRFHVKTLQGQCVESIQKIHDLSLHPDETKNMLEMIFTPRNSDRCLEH

[11] = qHTS assay to identify aromatase inhibitors - cell viability counter screen (AID 743084);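 further: cells stimulated with testosterone during compound exposure; nearly all actives have a fitted effect of over 55% in size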
[12] = molecular target: Aryl hydrocarbon receptor (Homo sapiens) (UniProt P35869); test: qHTS assay to identify small molecule that activate the aryl hydrocarbon receptor (AhR) signaling pathway (AID 743085); further: nearly all actives have a fitted effect of over 15% in size; further: potency means the concentration at half of the fitted maximal effect;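 on activation: HG2L7.5c1 human HepG2 liver cells with stably integrated DRE-driven firefly reporter; series mostly up to about 70 µM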
Aryl hydrocarbon receptor (Homo sapiens), sequence (P35869 whole entry, looked up): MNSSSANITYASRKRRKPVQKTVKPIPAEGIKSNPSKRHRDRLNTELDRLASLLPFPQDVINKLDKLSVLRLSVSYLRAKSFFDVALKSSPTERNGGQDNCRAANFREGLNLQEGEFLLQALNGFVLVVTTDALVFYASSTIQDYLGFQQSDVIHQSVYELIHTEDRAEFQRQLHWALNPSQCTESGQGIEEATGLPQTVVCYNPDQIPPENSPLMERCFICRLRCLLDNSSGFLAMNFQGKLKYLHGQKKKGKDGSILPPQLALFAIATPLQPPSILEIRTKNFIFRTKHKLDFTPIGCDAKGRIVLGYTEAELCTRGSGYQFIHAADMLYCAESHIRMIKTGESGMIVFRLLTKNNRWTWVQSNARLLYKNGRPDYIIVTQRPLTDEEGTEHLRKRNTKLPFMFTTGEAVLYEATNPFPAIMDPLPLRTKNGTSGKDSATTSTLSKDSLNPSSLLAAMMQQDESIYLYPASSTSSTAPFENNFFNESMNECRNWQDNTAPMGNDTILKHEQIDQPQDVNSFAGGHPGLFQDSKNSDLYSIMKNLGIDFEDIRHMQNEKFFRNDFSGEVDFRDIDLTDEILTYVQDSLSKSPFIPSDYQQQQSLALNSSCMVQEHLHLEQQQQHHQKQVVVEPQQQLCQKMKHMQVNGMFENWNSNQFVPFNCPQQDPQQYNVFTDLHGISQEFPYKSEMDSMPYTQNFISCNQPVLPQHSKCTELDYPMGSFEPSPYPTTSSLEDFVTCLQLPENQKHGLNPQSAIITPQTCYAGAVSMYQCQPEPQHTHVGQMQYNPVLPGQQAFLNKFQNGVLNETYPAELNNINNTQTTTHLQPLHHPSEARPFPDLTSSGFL
Outline: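 Cell line HG2L7.5c1 (human hepatoma, 20× DRE-luc). Plated, 5 h 37C, compound/DMSO added, 24 h 37C. CellTiter-Fluor 30 min 37C → fluorescence; then ONE-Glo 30 min RT → luminescence.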

[13] = qHTS assay to identify small molecule that activate the aryl hydrocarbon receptor (AhR) signaling pathway - cell viability counter screen (AID 743086);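 further: HepG2 liver cells carrying the AhR DRE luciferase reporter; series mostly up to about 70 µM; nearly all actives have a fitted effect of over 45% in size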
Outline: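 HepG2-AhR-luc (HG2L7.5c1) cells, 4000/well, treated 24 h at 37 C with compound; viability measured as CellTiter-Fluor fluorescence after 30 min in the same wells as the luciferase read.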

[14] = molecular target: Peroxisome proliferator-activated receptor gamma (Homo sapiens) (UniProt P37231); test: qHTS assay to identify small molecule agonists of the peroxisome proliferator-activated receptor gamma (PPARg) signaling pathway (AID 743094; active means well fitted activation curve with a large enough effect in the signal ratio in the repeat runs, not every such curve was filed as active; the % refers to the signal ratio)
Peroxisome proliferator-activated receptor gamma (Homo sapiens), sequence (P37231 whole entry, looked up): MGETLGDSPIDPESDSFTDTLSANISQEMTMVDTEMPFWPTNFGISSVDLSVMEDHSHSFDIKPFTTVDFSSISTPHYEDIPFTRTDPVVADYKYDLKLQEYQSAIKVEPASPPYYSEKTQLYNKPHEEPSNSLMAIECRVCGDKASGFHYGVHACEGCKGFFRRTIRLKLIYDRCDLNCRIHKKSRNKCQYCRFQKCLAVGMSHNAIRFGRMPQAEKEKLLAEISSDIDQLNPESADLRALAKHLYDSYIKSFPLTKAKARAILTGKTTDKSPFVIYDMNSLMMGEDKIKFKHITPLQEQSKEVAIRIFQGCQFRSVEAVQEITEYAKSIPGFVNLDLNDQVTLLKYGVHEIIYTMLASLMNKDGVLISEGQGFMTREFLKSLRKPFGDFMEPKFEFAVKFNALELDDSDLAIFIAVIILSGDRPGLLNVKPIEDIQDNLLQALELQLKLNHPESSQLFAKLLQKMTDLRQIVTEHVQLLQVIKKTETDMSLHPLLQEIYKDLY
Outline: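 Cells from the PPARg UAS-bla HEK293H line are plated and incubated 5 h at 37C. Compounds in DMSO are pinned in and left 17 h at 37C. LiveBLAzer B/G substrate is then added for 1 h at room temperature before fluorescence is measured.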

[15] = molecular target: Peroxisome proliferator-activated receptor gamma (Homo sapiens) (UniProt P37231); test: qHTS assay to identify small molecule antagonists of the peroxisome proliferator-activated receptor gamma (PPARg) signaling pathway (AID 743191; calls by dose curve; further: series mostly up to about 63 µM; nearly all actives have a fitted effect of over 30% in size)
Outline: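 GeneBLAzer PPARg UAS-bla HEK293H cells, 5 h post-plating, exposed to compounds 17 h at 37C. LiveBLAzer B/G FRET substrate added for 1 h at room temperature; beta-lactamase reporter read by fluorescence intensity.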

[16] = qHTS assay to identify small molecule antagonists of the peroxisome proliferator-activated receptor gamma (PPARg) signaling pathway - cell viability counter screen (AID 743194); further: nearly all actives have a fitted effect of over 55% in size
Outline: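 Cytotoxicity counter screen in PPARg-bla HEK293H cells, same wells as reporter assay. Compounds plus 50 nM rosiglitazone (final) for 17 h at 37 C, then viability read by CellTiter-Glo luminescence.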

[17] = qHTS assay for small molecule agonists of the antioxidant response element (ARE) signaling pathway (AID 743202; active means well fitted activation curve with a large enough effect in the signal ratio in the repeat runs, not every such curve was filed as active; the % refers to the signal ratio; further: potency means the concentration at half of the fitted maximal effect)
Outline: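 HepG2 ARE-bla cells; 16 h treatment at 37 C; FRET-based beta-lactamase fluorescence read after 2 h substrate incubation at room temperature.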

[18] = qHTS assay for small molecule agonists of the antioxidant response element (ARE) signaling pathway - cell viability counter screen (AID 743203; calls by dose curve; further: nearly all actives have a fitted effect of over 55% in size)
Outline: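 Cytotoxicity was tested in parallel with the ARE reporter screen. ARE-bla HepG2 cells were exposed to compounds for 16 hrs, and viability was taken from CellTiter-Glo luminescence.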

[19] = qHTS assay for small molecule activators of the heat shock response signaling pathway - cell viability counter screen (AID 743209); further: nearly all actives have a fitted effect of over 50% in size
Outline: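 Cytotoxicity counter screen run in parallel with the HSE beta-lactamase reporter, using the same wells. HeLa HSE-bla cells received compound for 5 h at 37 C; ATP-based CellTiter-Glo luminescence was measured after 30 min at room temperature.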

[20] = qHTS assay for small molecule activators of the heat shock response signaling pathway (AID 743210; active means well fitted activation curve with a large enough effect in the signal ratio in the repeat runs, with a control signal flat, not every such curve was filed as active; the % refers to the signal ratio;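 further: HeLa cells with beta-lactamase reporter driven by heat shock elements; series mostly up to about 63 µM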)
Outline: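 Following overnight attachment, HSE-bla HeLa cells received test compounds for 5 h at 37 C; beta-lactamase activity was then detected via FRET substrate fluorescence.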

Measured: Potency

CN(C)/N=N/c1nc[nH]c1C(N)=O
inactive: [1] | [2] | [3] | [4] | [5] | [6] | [7] | [8] | [9] | [10] | [11] | [12] | [13] | [14] | [15] | [16] | [17] | [18]

NCCS(=O)(=O)O
inactive and 28.4 µM (active): [1]
inactive: [2] | [3] | [4] | [5] | [6] | [7] | [8] | [9] | [10] | [11] | [12] | [13] | [14] | [15] | [16] | [17] | [18] | [19]

CC1(C)O[C@@H]2C[C@H]3[C@@H]4C[C@H](F)C5=CC(=O)C=C[C@]5(C)[C@@]4(F)[C@@H](O)C[C@]3(C)[C@]2(C(=O)CO)O1
inactive: [1] | [2] | [3] | [4] | [5] | [6] | [7] | [8] | [9] | [10] | [11] | [12] | [13] | [14] | [15] | [16] | [17] | [18] | [19]

CCCCCC1C(=O)CCC1CC(=O)OC (stereo not given)
inactive: [1] | [2] | [3] | [4] | [5] | [6] | [7] | [8] | [9] | [10] | [11] | [12] | [13] | [14] | [15] | [16] | [17] | [18] | [19]

O=C(O)c1cc(=O)[nH]c(=O)[nH]1
inactive: [1] | [2] | [3] | [4] | [5] | [6] | [7] | [8] | [9] | [10] | [11] | [12] | [13] | [14] | [15] | [16] | [17] | [18]

CNC[C@H](O)c1ccc(O)c(O)c1
inactive: [1] | [2] | [3] | [4] | [5] | [6] | [7] | [8] | [9] | [10] | [11] | [12] | [13] | [14] | [15] | [16] | [17] | [18] | [19]

CCc1cccc2c3c([nH]c12)C(CC)(CC(=O)O)OCC3 (stereo not given)
inactive: [1] | [2] | [3] | [4] | [5] | [6] | [7] | [8] | [9] | [10] | [11] | [12] | [13] | [14] | [15] | [16] | [17] | [18] | [19] | [20]

c1ccc2c(c1)[nH]c1ccccc12
inactive: [1] | [2] | [3] | [4] | [5] | [6] | [7] | [8] | [9] | [10] | [11] | [12] | [13] | [14] | [15] | [16] | [17] | [18] | [20]

Cc1ccc([N+](=O)[O-])c(C)c1
inactive: [1] | [2] | [3] | [4] | [5] | [6] | [8] | [9] | [10] | [11] | [12] | [13] | [14] | [15] | [16] | [17] | [18] | [19]
inactive and 68.6 µM (active): [7]

CCCCCCCC/C=C\CCCCCCCC(=O)O
inactive: [1] | [2] | [3] | [4] | [5] | [6] | [7] | [8] | [9] | [10] | [11] | [12] | [13] | [14] | [16] | [17] | [18]

CCCCCCCCCCCCCO
inactive: [1] | [2] | [3] | [4] | [5] | [6] | [7] | [8] | [9] | [10] | [11] | [12] | [13] | [14] | [15] | [16] | [17] | [18]

Nc1cc(Cl)c(N)c(Cl)c1
active: [12] 27.1 µM and 21.7 µM | [17] 27.3 µM
inactive: [1] | [2] | [3] | [4] | [5] | [6] | [7] | [9] | [10] | [11] | [13] | [14] | [15] | [16] | [18] | [19] | [20]
34.1 µM (active) and inactive: [8]

C=CC(C)(O)CCC=C(C)C (stereo not given)
inactive: [1] | [2] | [3] | [5] | [9] | [10] | [11] | [12] | [13] | [14] | [15] | [16] | [17] | [18] | [19]

— PubChem BioAssay (Tox21)
